The values that follow come from ChEMBL document CHEMBL3988442, “University of Dundee, Small-Polar-MMV Screening Library” (2021).

The target of the experiment is Shiga toxin 2 (Escherichia coli O157:H7) (UniProt P09385+P09386). The experiment in a line: E. coli 0.157:H7 Shiga Toxin SOP - stx2 screening assay. The format is functional. Further details: scale not given: direction of the effect not stated beside the values. The note with it: 30 µM.
Regarding `Cc1csc([C@@H]2C[C@@H]3CCN(Cc4cnn(C)c4)C[C@H]3O2)n1`, the Percent Effect was -29.9%. In the case of `CN1CC(=O)N(c2cccc(F)c2)CC12CCN(Cc1cccnc1)C2` (stereo not given) it was -14.7%; in that of `Cn1ncc2c1C(COCC1CC1)CN(Cc1ccc(F)cc1)C2` (stereo not given), -5.43%. As to `O=C(Nc1nccs1)N1CCCC(N2CCNC2=O)C1` (stereo not given), the Percent Effect is -10.1%. In the case of `N#CCCN(C(=O)CN1CCCC1Cc1ccccc1)c1ccccc1` (stereo not given) it was 27.4%. The figure for `COc1ccccc1N1CCC(CNCc2cccc(O)c2)C1` (stereo not given) is -10.3%; for `Cc1cccc(OCCC(=O)N(C)CCC#N)c1C` it is 8.57%.

For the molecule `Cc1cccc(CN2CCC3(CCN(c4ccccn4)C3)C2=O)c1` (stereo not given), the Percent Effect was -2.5%. Regarding `CCN(Cc1ccc2c(c1)OCO2)Cc1nc(C)no1`, the Percent Effect amounted to 23.9%.

Turning to `Cc1nc([C@@H]2C[C@@H]3CCN(C(=O)c4occc4C)C[C@H]3O2)no1`, the Percent Effect was -14.5%. As to `CCc1nnc2n1CCN(C(=O)COCCc1ccccc1)C2`, the Percent Effect was determined as 24.8%. With `O=C(NCc1cccc(F)c1)N1CCC2(CC(=O)N(c3ccsc3)C2)C1` (stereo not given), the Percent Effect is -7.69%.

For `Cc1ccc(CC(=O)N(C)CC2(O)CCN(c3ccccn3)C2)s1` (stereo not given), the Percent Effect was -0.365%. In the case of `O=C(NC1=NCCCN1c1ccc(Cl)cc1)c1cccc(Cl)c1` it was -69.6%; in that of `O=C(c1ccccc1OCC1CC1)N1CCCC(n2ccnc2)C1` (stereo not given), -13.9%.

On to `CCc1cc(NCCc2ccc(O)cc2)n2nccc2n1`, for which the Percent Effect stood at 5.92%. In the case of `CC(C)c1cc(NC(=O)c2ccc(NC3CC3)nc2)[nH]n1`, the Percent Effect is -52%. For `c1nc2n(n1)CC(NCc1nc(-c3ccsc3)no1)CC2` (stereo not given), the Percent Effect came out at 10.5%. With `CC(=O)N1CCCCC1c1cc(C(=O)N2CCOCC2)[nH]n1` (stereo not given), the Percent Effect turned out to be 15.2%. In the case of `Cc1cnn(CCNCC(O)COc2c(C)ccc(C)c2C)c1` (stereo not given) it was -6.89%; in that of `CC(C)c1nnc2ccc(N3CCC(C(N)=O)CC3)nn12`, -20.5%; in that of `O=C(NCCn1ccnc1)c1cccc(F)c1`, 24.2%. With `CCc1nc(C2CCCN2C(=O)c2nc(C)n3ccccc23)no1` (stereo not given), the Percent Effect is -2.42%. For the molecule `Cc1cc(CNC(=O)NC(C)c2ccncc2)no1` (stereo not given), the Percent Effect is -40%. `Cc1nc2ccnn2c(C)c1CCC(=O)N1CCN(C2CC2)CC1`: the Percent Effect worked out at 33%. The figure for `Cc1cc(CN2CCCC2c2c(C)nn(C)c2Cl)no1` (stereo not given) is 8.59%. Consider `Cc1ccc(NC(=O)c2n[nH]c(-n3cnnc3)n2)cc1C`, for which the Percent Effect was -18.5%. On to `O=C(NCC1CCN(Cc2ccsc2)CC1)NC1CC1`, for which the Percent Effect is -10.9%.

With `CN(C)C(=O)CO[C@H]1CN(Cc2ccc(F)cc2)[C@@H]2CCCO[C@H]12`, the Percent Effect is -22%. With `CS(=O)(=O)CCC(=O)N1CCC2(CCCN(C3CCOCC3)C2=O)C1` (stereo not given), the Percent Effect is -8.62%.

Turning to `Cc1cc(Nc2nc(C)cs2)nc(C2CCCCN2CCO)n1` (stereo not given), the Percent Effect is -34.2%. Take `Cc1ccc(NC(=O)N2C[C@H]3CC[C@@H]2CN(Cc2cscn2)C3)cc1`: the Percent Effect is 8.71%. In the case of `CN(CCNC(=O)NCc1ccncc1)C1CCCC1` it was 8.07%; in that of `O=C(CN1CCOC(Cn2cccn2)C1)NCc1cccs1` (stereo not given), -9.71%. On to `CCc1ccc(C(=O)N2CCN(CCS(C)(=O)=O)CC2)o1`, for which the Percent Effect amounted to 24.9%. `CCCn1c(C)c(CC(=O)NC)c2c1CC(C)(C)CC2=O`: the Percent Effect was -13.3%. On to `CC1CCN(S(=O)(=O)NCC2CCOc3ccccc3C2)CC1` (stereo not given), for which the Percent Effect came out at 5.97%. For `CCOCC1CN(S(C)(=O)=O)Cc2cnn(C)c21` (stereo not given), the Percent Effect was -35.8%.

For the molecule `O=C(NCc1ccco1)C1CCCN1Cc1nc(-c2ccco2)no1` (stereo not given), the Percent Effect came out at 23.3%. Consider `COc1ccccc1OCCC(=O)N1CCCC1Cn1cc(C)cn1` (stereo not given), for which the Percent Effect was 29.9%.
